# Source: PubChem BioAssay (several laboratories)
# Shown are actives, neighbours in structure and some others; about 12% of the full set was active somewhere.
# Calpain2 inh = inhibitors of pig calpain II, primary screen, biochemical, fluorogenic peptide substrate, 1536-well; purified calpain II, 30 min; inhibition, % at 16 µM; actives 0.37% (n = 220,000); AID 1236, 2008;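 active = inhibition above about 50%, limit read from the data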
# KCC2 mod = KCC2 cotransporter modulators, thallium flux, primary screen, cell-based, HEK293 KCC2, FluoZin-2 fluorescence, MLSMR; B-score of Tl+ flux slope (higher = more flux/activation; lower = inhibition) at 10 µM; KCC2 cells, thallium flux FluoZin-2 fluorescence; actives 2.2% (n = 190,000); AID 1456, 2008;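 active = thallium flux slope and its plate-corrected score both differing from the plate sample mean at a set confidence after two filtering rounds, in either direction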;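 note: slope of fluorescence scaled to starting intensity during 10 to 20 s after thallium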
# ROMK mod = ROMK potassium channel modulators, primary screen, cell-based, thallium flux, MLSMR library. B-score at 10 µM. ATP-sensitive inward rectifier potassium channel 1 (Homo sapiens), P48048. actives 2% (n = 130,000). Tet-inducible ROMK, thallium flux fluorescence; actives lie on both sides;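 active = signal ratio slope over the read window, or its plate-corrected B-score, at least 3 SD from the plate mean, either direction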;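 note: B-score of the F/F0 ratio slope over 7 to 12 s after thallium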
# Target sequence (P48048 whole entry, looked up): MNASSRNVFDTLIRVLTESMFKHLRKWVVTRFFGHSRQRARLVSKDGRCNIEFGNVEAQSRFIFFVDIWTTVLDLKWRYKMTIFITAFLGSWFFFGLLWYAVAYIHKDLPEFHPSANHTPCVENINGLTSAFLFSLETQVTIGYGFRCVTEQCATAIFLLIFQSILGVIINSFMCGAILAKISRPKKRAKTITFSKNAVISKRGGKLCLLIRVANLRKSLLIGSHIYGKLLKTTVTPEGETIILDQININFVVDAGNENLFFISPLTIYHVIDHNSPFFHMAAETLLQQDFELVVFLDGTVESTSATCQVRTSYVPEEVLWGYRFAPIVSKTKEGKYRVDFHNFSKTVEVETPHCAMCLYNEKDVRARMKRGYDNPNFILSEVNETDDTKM
# WT yeast gro inh = growth inhibition of WT strain, primary screen, mitochondrial fusion inhibitor project, WT and mutant strains, chemical genetic; mitochondrial fusion phenotypic screen; inhibition, % at 10 µM; actives 2.1% (n = 190,000); AID 1362, 2008; in the data active = inhibition above about 58%; tested in S. cerevisiae
# Lmaj promast = Leishmania major promastigote growth inhibition, primary screen; inhibition, % at 10 µM; actives 9% (n = 200,000); Leishmania major promastigotes, resazurin fluorescence viability; in the data active = inhibition above about 50%;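 note: promastigotes grown with compound for 44 hours at 28 °C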
# An asterisk follows results filed as active; . = not tested or not shown.
SMILES,Calpain2 inh,KCC2 mod,ROMK mod,WT yeast gro inh,Lmaj promast
O=C(c1ccccc1)c1ccc(N2CCCC2)cc1,10,.,0.27,-2,34
O=C(NC1CCCCC1)N1CCC(c2nc(-c3ccc(S(=O)(=O)N4CCCC4)cc3)no2)CC1,14,.,.,-2,75*
c1ccc(-n2cc(CN3CCCC(CN4CCCC4)C3)c(-c3ccc4c(c3)OCO4)n2)cc1 (stereo not drawn),-28,.,-2.9,-10,100*
CC(C)C(=O)N(Cc1ccc(F)cc1)Cc1nc2ccccc2c(=O)[nH]1,-16,-0.39,-0.47,-4,0
CCc1ccc(C(CNC(=O)c2ccc3c(=O)n(-c4ccccc4F)c(=S)[nH]c3c2)N(C)C)cc1 (stereo not drawn),-70,-0.55,-0.97,9,40
CC(=O)N1CCc2cc(N=NC3=C(O)CC(C)(C)CC3=O)ccc21,11,0.27,-1.7,-15,-3
CCOC(=O)C1(CCCc2ccccc2)CCN(C2CCN(C(C)=O)CC2)CC1,9,0.26,-0.035,24,78*
Cc1cc(C(=O)CN(Cc2ccc(F)cc2)S(=O)(=O)c2ccc3c(c2)OCCO3)c(C)n1C,58*,-1.7,-0.34,10,39
COc1ccccc1OCCCOc1ccc(C)cc1Br,-6,-0.053,-0.21,53,0
Cc1ccccc1Nc1cc(C(=O)NCC2CCCO2)c2ccccc2n1 (stereo not drawn),-16,1.5,0.11,.,.
COc1cc(-c2nc(-c3cccc(C)c3)no2)cc(OC)c1OC,4,0.34,.,66*,-5
CCN(CC)CCN1C(=O)C(=O)/C(=C(/O)c2ccc3c(c2)CC(C)O3)C1c1ccc(OC)cc1 (stereo not drawn),-5,0.49,.,.,.
Cn1c(=O)[nH]c(=O)c2c1nc(NCCCO)n2CCOc1ccccc1,-13,-1.2,0.41,-9,-6
CCc1ccccc1OCCCCCNCCO,-28,-0.71,-0.13,18,92*
CC(C)C[C@H](NC(=O)c1nc[nH]c1C(=O)NC1CCN(C(=O)OC(C)(C)C)CC1)C(=O)OCc1ccccc1,47,-0.29,.,45,51*
COc1cccc(C2C3=C(CC(C)(C)CC3=O)Nc3cc4c(cc32)OCO4)c1 (stereo not drawn),-264,-0.97,.,-6,100*
OCC1(CCc2ccccc2)CCN(Cc2ccccc2Cl)CC1,15,.,-0.75,17,57*
COc1ccc(CCNC(=O)c2ccc(NS(=O)(=O)c3c(C)noc3C)cc2)cc1OC,-33,-0.89,.,-1,-8
COC(=O)[C@@]1(Cc2ccc(OC)cc2)[C@H]2c3cc(C(=O)N(C)C)n(Cc4ccc(OC(F)(F)F)cc4)c3C[C@H]2CN1C(=O)c1ccccc1,-77,0.7,-0.87,35,50*
O=C(CCCSc1nc2ccccc2c(=O)[nH]1)c1ccccc1,-4,-0.2,0.3,-18,11
COc1ccc(OC)c(/C=N/NC(=O)c2cc3c(OC)c(OC)ccc3[nH]2)c1,-12,-0.031,0.029,10,72*
CCS(=O)(=O)N1CCN(c2ccc(C(=O)NC3C4CC5CC(C4)CC3C5)cc2[N+](=O)[O-])CC1 (stereo not drawn),12,0.008,.,-4,52*
CCOC(=O)C1(S(=O)(=O)c2ccc(Cl)cc2)CCN(Cc2ccc(C)cc2)CC1,-27,-0.3,.,72*,28
Cc1cccc(NC(=O)c2oc(=O)c3ccccc3c2-c2ccccc2)c1C,13,1.3,0.36,-5,80*
CC(C)(C)c1cc(Br)c(O)c(N=Nc2ccc(S(=O)(=O)N3CCOCC3)cc2)c1,-138,1,0.8,32,14
SMILES,Calpain2 inh,KCC2 mod,ROMK mod,WT yeast gro inh,Lmaj promast
COc1ccc2[nH]cc(C(=O)CN3CCN(C/C=C/c4ccccc4)CC3)c2c1,-26,.,.,-11,98*
COC(=O)NC(=S)Nc1ccc(Oc2ccc(Cl)cc2)c(Cl)c1,-3,.,0.93,7,4
CC(=O)c1cccc(CN2CCCC(CCC(=O)NCc3ccc(F)c(F)c3)C2)c1 (stereo not drawn),3,.,-0.63,-2,98*
CCOc1ccc(C(=O)Nc2cccc([N+](=O)[O-])c2)cc1Br,-2,1.1,-0.17,2,-7
Cc1cc(/C=N/N2CCN(C)CC2)c(C)n1-c1ccccc1F,14,0.68,1.3,-10,4
O=C(CCCCn1c(=O)c2ccccc2n(CC(=O)NC2CCCC2)c1=O)NCc1ccco1,68*,.,.,-10,-2
NNC(=O)c1ccc2c(c1)S(=O)(=O)NNC2=O,-5,0.16,0.01,2,-8
CCOC(=O)c1oc2ccc(S(=O)(=O)n3nc(-c4ccccc4)cc3N)cc2c1C,-64,.,.,-3,97*
O=c1[nH]c(CN2CCN(Cc3ccc4c(c3)OCO4)CC2)nc2ccccc12,-11,1.2,1.3,5,91*
O=C(COC(=O)C1COc2ccccc2O1)Nc1ccc2c(c1)CCC2 (stereo not drawn),-26,.,1.4,8,-5
O=C(COC(=O)c1c(Cl)ccc(Cl)c1Cl)NC1CCS(=O)(=O)C1 (stereo not drawn),23,0.15,0.11,1,11
CC(C)OCC(O)CS(=O)Cc1ccccc1 (stereo not drawn),10,.,0.85,34,-3
CCCN(Cc1ccc(N(CC)CC)cc1)CC1CC1,15,-0.03,.,-5,76*
O=C(CCNC(=O)c1ccccc1)NCC1CCCCC1,33,0.0057,0.066,15,-9
Cc1cc(OCC(=O)N2CCCC2)ccc1Cl,-18,0.98,.,-4,-6
COc1ccccc1OCC(=O)Nc1cc(S(=O)(=O)N2CCCCC2)ccc1N1CCCCC1,33,-1.4,-0.88,-30,98*
COc1ccc(NC(=O)Nc2ccccc2F)c(C)c1,-7,0.84,0.036,-1,4
CCOC(=O)/C=C1\Nc2ccccc2OC1=O,2,-1.6,.,49,64*
CC(NC(=O)c1ccccc1)c1ccc(F)cc1 (stereo not drawn),62*,1.1,1.2,-5,4
CC(C)NCCOCCSc1ccc(Cl)cc1,6,0.86,.,16,90*
Cc1onc(-c2ccccc2)c1C(=O)NC(=S)NNC(=O)c1cc(-c2ccc(F)cc2)n[nH]1,-66,-0.037,-0.32,.,.
CC(/C=N/NC(=O)CNc1n[nH]c(=O)[nH]c1=O)c1ccccc1 (stereo not drawn),-9,-0.98,0.22,.,.
Cc1ccc(NC2=C(Cl)C(=O)c3ccccc3C2=O)cc1,18,-0.16,0.25,15,9
O=C(c1cnn2c(C(F)(F)F)cc(-c3cccs3)nc12)N1CCN(C(c2ccccc2)c2ccccc2)CC1,-64,-0.2,-3.1,3,97*
CN(CC(=O)Nc1nc2ccccc2s1)S(=O)(=O)c1ccc(Br)cc1,1,0.069,-0.53,5,16
